Assay outcomes: PubChem, National Center for Advancing Translational Sciences (NCATS)
Shown is part of a subset that was picked to be rich in hits.
Menin MLL FP TR = inhibitors of human menin-MLL interaction, mutant MLL peptide | O00255 | Menin + Texas Red MLL mutant peptide, fluorescence polarization | Potency, µM (top dose mostly 61.6 µM), most hits filed as inhibitors | 270,000 tested, 0.23% active; active means well fitted inhibition curve with a large enough effect in the polarisation, with a control signal flat, not every such curve was filed as active; inconclusive means small, poorly fitted or top-dose-only effect, or effect the other way, or a change in a side signal; inactive means no such curve, though single readings can be large or run the other way; the % refers to the polarisation
Target sequence (O00255 whole entry, looked up): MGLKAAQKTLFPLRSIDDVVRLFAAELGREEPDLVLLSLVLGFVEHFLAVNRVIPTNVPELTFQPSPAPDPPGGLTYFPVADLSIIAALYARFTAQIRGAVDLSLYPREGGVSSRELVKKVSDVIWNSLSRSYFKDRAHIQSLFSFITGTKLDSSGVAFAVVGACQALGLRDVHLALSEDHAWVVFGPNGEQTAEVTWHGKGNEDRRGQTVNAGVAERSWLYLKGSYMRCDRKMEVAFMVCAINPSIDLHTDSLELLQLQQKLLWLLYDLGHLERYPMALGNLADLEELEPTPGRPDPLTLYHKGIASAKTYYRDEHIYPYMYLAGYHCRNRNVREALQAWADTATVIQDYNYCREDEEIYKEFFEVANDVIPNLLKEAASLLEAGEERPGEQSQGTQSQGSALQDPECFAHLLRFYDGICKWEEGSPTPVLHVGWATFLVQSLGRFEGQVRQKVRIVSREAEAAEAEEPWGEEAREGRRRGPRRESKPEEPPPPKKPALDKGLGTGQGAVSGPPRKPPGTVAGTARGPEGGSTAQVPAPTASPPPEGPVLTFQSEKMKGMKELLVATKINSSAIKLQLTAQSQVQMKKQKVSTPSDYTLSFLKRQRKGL
ClpP mod = qHTS Assay for Activators of ClpP; purified B. subtilis ClpP, FRET peptide cleavage, 20 min; Potency, µM (titrated, usually from 57.5 µM); 340,000 tested, 1.9% active; AID 651965, 2013; active means well fitted falling curve with a large enough effect; inconclusive means small, poorly fitted or top-dose-only effect; inactive means no such curve, though single readings can be large or run the other way; further: the source files actives as falling curves though it sought activators and does not explain the sign; nearly all actives have a fitted effect of over 65% in size
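Purified B. subtilis ClpP, 10 microg/mL final in Tris/HCl pH8 with KCl, BSA, glycerol and Tween-20, cleaved an Abz/nitrotyrosine-quenched decapeptide. Fluorescence (ex 320, em 430) was read at 0 and 20 min at room temperature. Delta was normalized to 5.8 microM ADEP and DMSO/no-enzyme controls.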
MLL CXXC-DNA inh = inhibitors of human MLL CXXC domain-DNA interaction | Q03164 | MLL-CXXC / FITC-HOXA9 DNA fluorescence polarization | Potency, µM (series often up to 115 µM), most hits filed as inhibitors | 290,000 tested, 0.037% active | AID 2662; active means well fitted inhibition curve with a large enough effect in the polarisation, with a control signal flat, not every such curve was filed as active; inconclusive means small, poorly fitted or top-dose-only effect, or effect the other way, or a change in a side signal; inactive means no such curve, though single readings can be large or run the other way; the % refers to the polarisation
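Steps: dispense CXXC domain solution (7 uM) → pin compounds or unlabeled HOX-A9 DNA control → 5 min ambient → add FLSN-HOX-A9 solution (50 nM) → spin → 30 min ambient → fluorescence polarization. Tris pH 7.5/NaCl/DTT/BSA buffer.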
p53 reactivator = mutant p53 re-activation in reporter cells; Potency, µM (doses to about 92.2 µM), most hits filed as activators; H1299 p53-A138V BP100-luciferase reporter, luminescence, 24 h; 320,000 tested, 0.063% active; active means well fitted activation curve with a large enough effect; inconclusive means small, poorly fitted or top-dose-only effect; inactive means no such curve, though single readings can be large or run the other way; further: nearly all actives have a fitted effect of over 45% in size
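H1299 (p53-null), stable ts p53-A138V + BP100-Luc; 1000 cells/well, Opti-MEM/10% FBS; cpd 4 pt, 1:5; 24 h, 37 deg C, 5% CO2; detection reagent 10 min RT; luminescence.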
Menin MLL FP FL = menin-MLL binding inhibition, fluorescein peptide. Fluorescence polarization, fluorescein-MLL peptide displacement from menin. FP activity change, % at 61.4 µM. 290,000 tested, under 10 active. AID 1766; active means well fitted curve in the direction sought with a large enough effect in the polarisation, not every such curve was filed as active; inconclusive means small, poorly fitted or top-dose-only effect, or effect the other way, or a change in a side signal; inactive means no such curve, though single readings can be large or run the other way; the % refers to the polarisation
A number is an active result; i = inactive; ? = inconclusive; nt = not tested or not shown; ! = a repeat was not active; [ ] = another dose, or the depositor's remark.

SMILES	Menin MLL FP TR	ClpP mod	MLL CXXC-DNA inh	p53 reactivator	Menin MLL FP FL
CC(C)NC(=O)COc1ccc2c(c1)C(=O)CC(C)(C)O2	i	i	i	i	i
O=C(CSCc1c(Cl)cccc1Cl)Nc1ccc2c(c1)OCCO2	i	15.8µM	i	i	i
CCN1CCN(c2cc(C)c3cc(NC(=O)Cc4ccccc4OC)ccc3n2)CC1	i	28µM	i	i	i
CO[C@@H]1COC(=O)[C@H](CCSC)NC(=O)C/C=C\[C@@H](C)COC(=O)[C@@H]2CCCN2C(=O)C/C=C\[C@H]1C	i[11.7 µM]	nt	nt	nt	i[11.7 µM]
CCCCc1nc2c(c3c1C[C@H](C)OC3)CN(S(=O)(=O)c1ccc(NC(C)=O)cc1)CC2	i[11.7 µM]	nt	nt	nt	i[11.7 µM]
CCN1CC=C2C(C#N)=C(N)C(C#N)(C#N)C(CCc3ccccc3)C2C1 (stereo not given)	i	28µM	?	i	?
CCCCNC(=O)c1c(O)c2cccc3c2n(c1=O)CCC3	i	11µM	i	i	i
CCCCNC(=O)c1cc2c(=O)n3cccc(C)c3nc2n(Cc2ccncc2)c1=N	i	3.5µM	i	i	i
CCOc1ccccc1N1CCN(C/C=C/c2ccc(N(C)C)cc2)CC1	i	28µM	i	i	i
Cc1cc(=O)oc2cc(OCC(O)CN3CCN(c4ccccc4)CC3)ccc12 (stereo not given)	i	31.6µM	i	i	i
CCOc1ccc2oc(-c3ccccc3)c(C(=O)O)c2c1	i	i	i	i	i
COc1ccccc1CN(C)CC(=O)c1c(C)[nH]c2ccccc12	nt	i	nt	nt	nt
O=C(Cn1ncn2c(cc3ccccc32)c1=O)NCCC1=CCCCC1	i	22.4µM	i	i	i
CC(/C=C/C(=O)NO)=C\[C@@H](C)C(=O)c1ccc(N(C)C)cc1	i	nt	nt	nt	i
CCOC(=O)Nc1cc(=O)c2ccccc2o1	i	31.6µM	i	i	i
COc1cccc(NC(=O)CN(C)C(=O)c2cc(CN3C(=O)c4ccccc4C3=O)ccc2OC)c1	nt	i	nt	nt	nt
O=C(NCc1cccnc1)c1ccc(Br)s1	nt	i	i	i	i
O=C(Nc1nc(-c2ccccc2)cs1)C1COc2ccccc2O1 (stereo not given)	i	i	i	?	i
O=c1cc(-c2ccc([N+](=O)[O-])cc2)nc2cc(-c3ccc(F)cc3)[nH]n12	?	i	i	i	i
CC[C@H](C)N	i	nt	nt	nt	i
O=C(/C=C/c1c(F)cccc1Cl)NCc1ccco1	i	10µM	i	i	i
CCOC(=O)c1ccccc1N/C=C/C(=O)c1cccs1	?	i	i	16µM	i
COc1cc(NC(=O)CC(C)S(=O)(=O)c2cc3c4c(c2)CCN4C(=O)CC3)cc(OC)c1 (stereo not given)	nt	i	nt	nt	nt
COc1cc2c(C(=O)c3ccccc3)c3c4c(cc(OC)c(OC)c4c2cc1OC)CCN3C	?	nt	nt	nt	i
O=P1(O)OP(=O)(O)OP(=O)(O)O1.[Al]	i	nt	nt	nt	i
SMILES	Menin MLL FP TR	ClpP mod	MLL CXXC-DNA inh	p53 reactivator	Menin MLL FP FL
COc1ccc(-c2cc(C(=O)OCC(=O)NC3CC3)c3ccccc3n2)cc1OC	nt	nt	nt	i	nt
O=c1cc(CN2CCN(c3ccccc3F)CC2)c2cc(O)c(-c3ccccc3)cc2o1	?	i	i	i	i
Cc1ccc(-c2cc3nc(C)cc(NCc4ccco4)n3n2)cc1	i	28µM	i	?	i
CCN(CC)c1ccc(-n2cc3c(=O)n(C)c(=O)n(C)c3c2)cc1	i	35µM	i	i	i
CCN(CC)c1nn2c(=O)c(C(=O)NCCc3cccc(C)c3)cnc2s1	nt	11µM	nt	nt	nt
COc1ccc2nc(Nc3nc(CSc4nc5ccccc5[nH]4)cc(=O)[nH]3)nc(C)c2c1	i	i	i	39.8µM	i
Cc1ccc(-c2nc3cc(NC(=O)C(C)C)ccc3o2)cc1	i	14µM	i	i	i
O=C(c1c[nH]c2ccc(S(=O)(=O)N3CCOCC3)cc2c1=O)N1CCCC1	i	7.9µM	i	i	i
Cc1cc(O)cc(O)c1C(=O)Cc1cscn1	i	28µM	i	i	i
O=c1[nH]c(=S)[nH]c2n[nH]nc12	nt	i	nt	nt	nt
Nc1c(S(=O)(=O)c2cccs2)c2nc3ccccc3nc2n1CC1CCCO1 (stereo not given)	i	i	i	nt	i
Cc1c(C(=O)Nc2cccc(Cl)c2)oc2ccc(S(=O)(=O)N(C)C3CCCCC3)cc12	nt	20µM	nt	nt	nt
CCN(CC)c1ccc(N=Cc2ccccc2[N+](=O)[O-])cc1	18µM	i	i	?	i
CN1C(=S)SC(N2OC3C(=O)N(c4ccccc4)C(=O)C3C2c2ccc(Cl)cc2)C1(C)C (stereo not given)	i	28µM	i	i	i
CCc1cc2c3c(c(=O)oc2cc1O)CCCC3	i	10µM	i	i	i
Cc1cn(C2CC3OCC(NC(=O)C(NC(=O)OC(C)(C)C)C(C)OCc4ccccc4)C3O2)c(=O)[nH]c1=O (stereo not given)	i	nt	nt	nt	i
OCC1OC([S-])[C@H](O)C(O)C1O.[Au+] (stereo not given in full)	i	nt	i	nt	i
CCOc1ccccc1NC(=O)c1cc(=O)c2ccccc2o1	i	i	i	i	i
COc1ccc(-c2cc(-c3ccccc3)nc(-c3ccc4c(c3)NC(=O)CO4)c2)cc1	i	25µM	i	i	i
COC(=O)C1=NN[C@H](C(=O)OC)[C@H]1c1ccccc1	i	i	i	i	i
Cc1cnc(-c2nnc(N(C)C(=O)C3CCOC3)s2)cn1 (stereo not given)	i	28µM	i	?	i
Cc1cc(C(=O)Nc2sc(C)c(-c3ccc(F)cc3)c2C(N)=O)no1	i	13µM	i	?	i
COc1cc(NCc2ccc3nc(N)nc(N)c3c2C)cc(OC)c1OC	25µM!	nt	i	nt	i
O=C1c2cccc3cccc(c23)C(=O)N1CC1CCN(CC(O)COCc2ccc3c(c2)OCO3)CC1 (stereo not given)	i	28.2µM	i	i	i
CCOc1ccc(N=C2NC(=O)S/C2=C\c2ccc(N(C)C)cc2)cc1	32µM	i	i	?	?
SMILES	Menin MLL FP TR	ClpP mod	MLL CXXC-DNA inh	p53 reactivator	Menin MLL FP FL
COc1ccc(Cc2nc3ccc(C(=O)NCCn4ccnc4C)cc3o2)cc1OC	i	32µM	i	i	i
COc1ccc2nc3oc(C(=O)N4CCCCC4)cc3cc2c1	i	28µM	i	?	i
CC1CCC(=NNC(=O)c2ccccc2-n2cccc2)CC1 (stereo not given)	nt	nt	nt	i	nt
CCOc1ccc(OC(=O)c2cccc(S(=O)(=O)N3CCN(C)CC3)c2)cc1	nt	32µM	nt	i	nt
O=C(COC(=O)c1cc(-c2cccs2)nc2ccccc12)NCc1ccco1	?	?	i	i	i
CNC(=O)c1ccc2nc(-c3ccccc3)c(-c3ccccc3)nc2c1	nt	i	nt	nt	nt
CCC1(CC)Cc2ccccc2-c2nc(NCCO)[nH]c(=O)c21	i	6.31µM	i	i	i
Cc1ccc2[nH]c3c(=O)n(CC(=O)N4CCCC(C)C4)ncc3c2c1 (stereo not given)	nt	i	nt	nt	nt
Clc1ccc(/C=C/c2ccnc3ccccc23)c(Cl)c1	nt	i	nt	nt	nt
CCc1c(C)n2nc(C)cc2[nH]c1=O	i	12.6µM	i	i	i
CCC(C)C(N)C(=O)NC(CC(N)=O)C(=O)NC(CC(C)C)C(=O)NC(CCCCN)C(=O)NC(C)C(=O)NC(CC(C)C)C(=O)NC(C)C(=O)NC(C)C(=O)NC(CC(C)C)C(=O)NC(C)C(=O)NC(CCCCN)C(=O)NC(CCCCN)C(=O)NC(C(=O)NC(CC(C)C)C(N)=O)C(C)CC (stereo not given)	i	nt	nt	nt	i
COc1ccc(OC(=O)c2cccc(S(=O)(=O)N3CCCC3)c2)cc1	i	i	i	i	i
Cn1cccc1C(=O)NC1CCCCCC1	nt	i	nt	7.1µM	nt
